Source: PubChem
USP8 block: inhibitors of human USP8 deubiquitinase. inhibition, % at 20 µM. purified USP8, Ub-rhodamine cleavage fluorescence, 30 min. Ubiquitin carboxyl-terminal hydrolase 8 (Homo sapiens), P40818. 4.2% of 47,000 active
USP30 block: inhibitors of human USP30 deubiquitinase; Ubiquitin carboxyl-terminal hydrolase 30 (Homo sapiens), Q70CQ3; purified USP30, Ub-rhodamine cleavage fluorescence; inhibition, % at 25 µM; 5.3% of 47,000 active
USP17 block: inhibitors of human USP17 deubiquitinase | 6.5% of 47,000 active | inhibition, % at 50 µM | purified USP17, Ub-rhodamine cleavage fluorescence, 3 h | AID 1645855, 2021 | Ubiquitin carboxyl-terminal hydrolase 17-like protein 5 (Homo sapiens), A8MUK1
USP10 block: inhibitors of human USP10 deubiquitinase; 1.1% of 47,000 active; AID 1645856, 2021; purified USP10, Ub-rhodamine fluorescence, 60 min; inhibition, % at 20 µM; Ubiquitin carboxyl-terminal hydrolase 10 (Homo sapiens), Q14694
Target sequence (Q14694 whole entry, looked up): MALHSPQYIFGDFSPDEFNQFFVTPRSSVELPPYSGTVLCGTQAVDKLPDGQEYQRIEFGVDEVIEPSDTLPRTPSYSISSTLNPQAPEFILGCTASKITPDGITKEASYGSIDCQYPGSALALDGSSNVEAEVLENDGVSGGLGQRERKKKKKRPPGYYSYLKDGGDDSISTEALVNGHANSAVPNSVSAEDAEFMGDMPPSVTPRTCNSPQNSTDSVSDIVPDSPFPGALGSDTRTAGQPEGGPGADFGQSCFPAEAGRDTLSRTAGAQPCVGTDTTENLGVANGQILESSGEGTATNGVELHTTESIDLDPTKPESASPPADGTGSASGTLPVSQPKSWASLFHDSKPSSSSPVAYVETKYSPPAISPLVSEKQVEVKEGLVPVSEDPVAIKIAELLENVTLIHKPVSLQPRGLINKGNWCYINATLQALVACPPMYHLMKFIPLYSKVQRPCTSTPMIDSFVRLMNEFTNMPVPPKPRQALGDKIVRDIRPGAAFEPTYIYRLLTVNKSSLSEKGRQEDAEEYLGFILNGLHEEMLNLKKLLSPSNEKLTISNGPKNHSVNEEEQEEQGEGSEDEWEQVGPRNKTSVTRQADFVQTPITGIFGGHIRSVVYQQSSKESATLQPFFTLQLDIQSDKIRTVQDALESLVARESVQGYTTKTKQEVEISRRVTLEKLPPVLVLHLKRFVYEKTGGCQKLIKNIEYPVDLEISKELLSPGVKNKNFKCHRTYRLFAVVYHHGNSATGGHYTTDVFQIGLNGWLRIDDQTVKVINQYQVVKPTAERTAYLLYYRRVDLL
USP28 block: inhibitors of human USP28 deubiquitinase | AID 1645857, 2021 | purified USP28, Ub-rhodamine cleavage fluorescence, 30 min | inhibition, % at 25 µM | Ubiquitin carboxyl-terminal hydrolase 28 (Homo sapiens), Q96RU2 | 3% of 47,000 active
Starred values were filed as active, the others as inactive; x = not tested or not shown. A selection: hits, their analogues and other compounds. The true share with any hit is near 14%. No stated cut-off is given here; in the data, active means inhibition above about 30%; inactive means the rest.

SMILES	USP8 block	USP30 block	USP17 block	USP10 block	USP28 block
CN1CCn2cc(S(=O)(=O)NCc3cc(F)cc(F)c3)cc2C1=O	1	-15	-1	-2	0
Cc1ccc(S(=O)(=O)N2CCC3(CC2)OC(C(=O)N2CCCC2)Cn2ccnc23)cc1 (centres undefined)	0	9	-3	2	2
COc1cccc(C2c3[nH]c4ccccc4c3C[C@@H]3C(=O)N(CCCN4CCOCC4)CC(=O)N23)c1 (some centres undefined)	-27	37*	-17	-7	-12
COc1ccc2cc(C(C)C(=O)NCc3cccc(NS(N)(=O)=O)c3)ccc2c1 (centres undefined)	46*	42*	6	12	20
O=C(COc1ccccc1)Nc1cnc(-c2ccc(Cl)cc2)nc1	78*	12	31*	3	-3
COc1ccc(C(=O)N2CCCC2c2nc(-c3ccccc3)no2)cc1F (centres undefined)	-6	-14	-7	1	-6
O=C1Nc2ccccc2C2CN(CCc3ccccc3)CC12 (centres undefined)	-6	0	-11	-5	15
Cc1cccc(N2C(=O)/C(=C\c3ccc4c(c3)OCO4)c3ccccc3C2=O)c1	76*	-14	42*	-1	8
Nc1c(C(=O)Nc2ccc3c(c2)OCO3)sc2nc(-c3cccnc3)ccc12	-27	-2	61*	-6	33*
COc1ccc(C(=O)NCCS(=O)(=O)N2CCN(c3ccccc3)CC2)cc1	-4	-6	40*	2	4
O=C(Nc1ccc2nc(C(F)(F)F)[nH]c2c1)C1CC1	-3	-2	0	2	-7
CCOC(=O)CN1CCC2(CCC1=O)CC(=O)c1ccccc1O2 (centres undefined)	-23	-46	-7	-4	-5
O=C(COC(=O)c1cc(Cl)c2c(c1)OCO2)Nc1ccc2[nH]c(=O)[nH]c2c1	17	-27	57*	29	51*
C[C@@H]1O[C@@H](O[C@H]2[C@H](O[C@H]3[C@H](O[C@H]4CC[C@@]5(C)[C@@H](CC[C@]6(C)[C@@H]5CC=C5[C@@H]7CC(C)(C)CC(=O)[C@]7(C)CC[C@]56C)[C@@]4(C)CO)O[C@H](C(=O)O)[C@@H](O)[C@@H]3O)OC[C@@H](O)[C@@H]2O)[C@H](O)[C@H](O)[C@H]1O	7	53*	32*	14	49*
Cc1cc2nc(N3CCOCC3)n(CC(=O)Nc3cccc(F)c3)c(=O)c2n1C	19	13	38*	0	-1
Cc1ccc(NC(=O)CCc2nc(CSc3nnc(-c4ccccc4)o3)no2)cc1C	-63	31*	8	5	14
CCCCN1CCN(c2cc(-n3ccnc3C)n3nccc3n2)CC1	-15	-318	-82	-10	-97
COc1ccc(-c2cc(C(F)F)n3ncc(C(=O)NC(C)c4ccc(C(C)C)cc4)c3n2)cc1 (centres undefined)	24	26	12	0	-6
COc1ccccc1CNC(=O)c1cc(OCc2ccccc2)nc2ccccc12	-5	x	57*	-1	x
O=C(Nc1cccc(N2CCCC2=O)c1)c1cccc2cccnc12	2	12	56*	4	-1
COc1cc(O)c2c(=O)c(-c3ccc(O)cc3)coc2c1Cl	4	18	28	0	19
CC1OC2CC(=O)OC2C2=C1C(=O)c1c(O)cccc1C2=O (centres undefined)	1	-3	94*	-7	56*
COc1ccc(-n2nnc(C(=O)NCCc3ccccc3)c2C2CC2)cc1	0	3	10	4	13
CN=C(N)NCCC[C@H](N)C(=O)O	24	31*	16	0	11
Cc1cccc(N2CCN(CCNC(=O)c3cc4c(s3)CS(=O)(=O)C4)CC2)c1C	-54	-45	-12	-4	40*
SMILES	USP8 block	USP30 block	USP17 block	USP10 block	USP28 block
Cc1c(CC(=O)N2CCN(c3ccc(Cl)cc3)CC2)c(=O)oc2cc(O)c(Cl)cc12	41*	35*	19	6	7
O=C(c1nccc2ccccc12)N1CCC(c2nccnc2-c2ncc[nH]2)CC1	20	24	7	0	15
Oc1cc(O)cc(/C=C/c2ccc(O)c(O)c2)c1	1	31*	40*	-4	49*
Cc1cc(=O)oc2cc(OCC(=O)NCc3ccccn3)ccc12	0	20	12	1	11
O=C1NC(c2ccccc2F)Nc2ccccc21 (centres undefined)	10	5	1	1	4
CC1CCN(S(=O)(=O)c2cn(CC(=O)Nc3cccc(-c4ccno4)c3)cn2)CC1	-5	-25	50*	17	-11
COc1ccc(-c2nccn3cc(C(=O)N4CCN(C)CC4)nc23)cc1	13	18	0	-4	2
O=C(Nc1nc2c(s1)CN(C(=O)c1ccco1)CC2)C1CCCO1 (centres undefined)	-9	-83	-35	-6	-19
COc1ccc(Cl)cc1N1C(=O)CSCC1=O	23	14	15	2	8
COc1ccc(CCC(=O)Nc2cc(F)c3nc(N4CCOCC4)ccc3c2)cc1	47*	12	2	2	14
Cc1cccc(CNC(=O)c2ccc(-c3nnc(-c4cccc(C)c4)o3)cc2)c1	10	7	82*	12	-2
O=C(NCCc1ccccn1)c1nc(-c2ccc(-n3cccc3)cc2)no1	-2	0	-5	2	2
Cc1nc(-c2ccc(S(C)(=O)=O)cc2)cc(C2CCNC2)n1 (centres undefined)	-22	-3	-14	1	-5
Cc1cc(OCC(=O)Nc2ccc3c(c2)NC(=O)CO3)ccc1Cl	53*	14	10	45*	13
COc1ccc(-c2ocnc2C(=O)NCc2ccc(F)cc2)cc1	14	-4	12	0	55*
CCOc1ncccc1C(=O)NC1CCCc2ccccc21 (centres undefined)	17	32*	15	6	26
O=C(NCc1ccc(F)cc1)c1cccc(S(=O)(=O)Nc2ccc(F)cc2)c1	7	2	0	-3	7
NC(=O)C1CCN(C(=O)c2nnn(-c3ccc(OC(F)(F)F)cc3)n2)CC1	-3	12	-2	0	0
COc1ccc(-c2ccc(C(=O)N3CCCC3c3ccnc4cc(C)nn34)c(=O)[nH]2)cc1 (centres undefined)	-4	-40	-7	-1	-2
Cc1cc(Cl)ccc1NC(=O)c1cc(-c2ccncc2)n[nH]1	21	90*	65*	6	72*
O=C1NCc2ccccc2CC12CCN(CC1CC=CCC1)CC2 (centres undefined)	-58	-216	-72	-13	-65
O=C(NCc1ccccc1F)Nc1ccccc1[N+](=O)[O-]	-40	57*	73*	3	25
COc1ccc(S(=O)(=O)c2cnc3cc(OC)c(OC)cc3c2NCc2ccccc2)cc1	-14	-1	0	-9	-6
CCCN1C(=O)CCc2cc(NC(=O)c3ccccc3)ccc21	2	10	2	2	27
O=C(NCC1CCNCC1)c1ccncc1	1	-14	-5	-1	-11
COc1cccc(NC2=NS(=O)(=O)C(c3ccc(F)cc3)=C2C)c1	-1	33*	3	1	11
